Screening data: PubChem BioAssay, The Scripps Research Institute Molecular Screening Center
This is a sample that favours compounds with a hit; in the whole collection about 3.5% have one here.
GPR151 ag – activates the human receptor GPR151; PathHunter beta-arrestin GPR151 cells, luminescence; activation, % at 11.2 µM; actives 1% (n = 650,000); AID 1508602; in the data active = activation above about 4.9%
MITF inh – human MITF inhibition, primary screen; O75030; actives 0.91% (n = 650,000); inhibition, % at 2.6 µM; AlphaScreen MITF homodimerization, bead proximity signal; AID 1259374; in the data active = inhibition above about 50%
Target sequence (O75030 whole entry, looked up): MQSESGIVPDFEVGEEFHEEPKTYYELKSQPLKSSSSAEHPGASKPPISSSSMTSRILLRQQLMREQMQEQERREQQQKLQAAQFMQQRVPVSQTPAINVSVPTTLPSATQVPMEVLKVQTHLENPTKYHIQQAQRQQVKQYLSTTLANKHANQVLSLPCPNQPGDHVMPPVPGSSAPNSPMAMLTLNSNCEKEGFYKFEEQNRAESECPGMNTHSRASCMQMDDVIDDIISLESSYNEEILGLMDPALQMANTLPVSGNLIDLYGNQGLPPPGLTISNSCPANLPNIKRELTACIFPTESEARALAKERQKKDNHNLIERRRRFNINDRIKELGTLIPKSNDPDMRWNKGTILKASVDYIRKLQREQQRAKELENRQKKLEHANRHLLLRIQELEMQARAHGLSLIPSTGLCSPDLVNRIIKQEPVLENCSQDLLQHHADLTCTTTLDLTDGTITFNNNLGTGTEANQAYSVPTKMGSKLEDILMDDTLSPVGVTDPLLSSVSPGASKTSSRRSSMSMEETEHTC
FBW7 activator – human FBW7 E3 ligase activation, primary screen; Q969H0; AlphaScreen FBW7–phospho-cyclin E peptide binding, activator screen; normalized activity (activation), % at 26.1 µM; actives 0.13% (n = 650,000); AID 1259310; in the data active = normalized activity above about 1.9%;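 also: purified mutant Fbw7 with reduced substrate affinity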
TEAD-YAP inh – TEAD-YAP interaction inhibition | HEK-TIYL cells, TEAD-Gal4/YAP UAS-luciferase luminescence | inhibition, % at 9.12 µM | actives 1.4% (n = 640,000) | AID 1259422; in the data active = inhibition above about 32%
Each line names hits and unclear results; the compound was inactive in the other large screens.

COc1cc(C(=O)N2N=C(C)CC2(O)C(F)(F)F)cc(OC)c1OC (stereo not given)	TEAD-YAP inh 60
O=C(NCc1cccc(F)c1)C1CC2CCCN2C12C(=O)Nc1ccccc12 (stereo not given)	none
Nc1nc(Nc2ccncn2)nc2c1ncn2-c1ccsc1	FBW7 activator 16, TEAD-YAP inh 38
CC(C)[C@@H](CO)Nc1ccc2ncc(-c3ccsc3)n2n1	TEAD-YAP inh 32.5
Cc1ccc(CNc2c(-c3ccccc3)c(=O)c2=O)cc1	none
COc1cc(NC(=O)c2cccc(-n3cc(NC(=O)Nc4ccccc4)cn3)c2)cc(OC)c1OC	TEAD-YAP inh 36.6
C[C@H](c1ccccc1)n1c(=O)[nH]c2ncc(-c3ccc(C(=O)N4CCN(C)CC4)cc3)nc21	none
Cc1c(C#N)c([N+](=O)[O-])nn1CC(=O)c1ccccc1	none
CN(CC(O)COc1ccccc1CN1CCSCC1)C1CCCCC1 (stereo not given)	none
COc1cc(/C=N/NC(=S)Nc2cccc(C(=O)O)c2)ccc1O	TEAD-YAP inh 32
COc1cc(NC(=O)CN2CCN(c3ccccn3)CC2)cc(OC)c1	none
O=C(O)CCC/C=C\C[C@@H]1CO[C@H](C(F)(F)F)O[C@@H]1c1ccccc1O	FBW7 activator 2.2 (no result: TEAD-YAP inh)
COC(=O)c1sc2nc3c(c(-c4ccc(C)o4)c2c1N)CCCC3	none
O=C(Nc1ccc2c(c1)OCCO2)c1ccc(F)cc1	TEAD-YAP inh 43.4
COc1ccc(-c2cc(C(F)(F)F)n3nc(C(=O)N4CCN(c5cccc(Cl)c5)CC4)cc3n2)cc1	none
CC(=O)CSC1=C(C#N)C(c2sccc2C)C(C(C)=O)=C(C)N1 (stereo not given)	none
Cc1cccc(NC(=O)c2ccc3ccccc3c2)n1	none
O=C(Cn1nnc2sc3c(c2c1=O)CCCC3)N1CCc2ccccc21	none
CC(=O)N(C1=C(N2CCCC2)C(=O)c2ccccc2C1=O)c1cccc(F)c1	TEAD-YAP inh 42
CC1CCCN(C(=O)c2ccc(N3CC4CC(C3)c3cccc(=O)n3C4)c(NC(=O)Cc3c(F)cccc3Cl)c2)C1 (stereo not given)	none
COCC(=O)n1nc(NCc2ccc(OC)cc2)nc1NCc1ccc(OC)cc1	none
Cc1ccc(C)n1-c1ccc(Br)cc1C(=O)O	MITF inh 82
CC12CC3CC(C)(C1)CC(CNC(=O)COc1ccccc1)(C3)C2	none
COC(=O)C(C)OC(=O)c1ccc(Cl)c([N+](=O)[O-])c1 (stereo not given)	FBW7 activator 3.0
COC(=O)c1cc(C(=O)OC)cc(-n2c(/C=C/c3cccc([N+](=O)[O-])c3)nc3ccccc3c2=O)c1	none
CCCOC(=O)c1cccc(NC(=O)COc2ccccc2Br)c1	TEAD-YAP inh 50
Cn1nccc1C(=O)Nc1ccc(OC(=O)c2ccnn2C)cc1	TEAD-YAP inh 34
CCc1cc(-c2nc(N)ncc2-c2ccc(Br)cc2)c(O)cc1OC	none
COc1ccc(NC(=O)CN2CCN(S(=O)(=O)c3ccc(Br)cc3)CC2)cc1OC	none
CC(=O)Nc1ccc(Nc2nc(N3CCCC3CO)nc3c2ncn3-c2ccsc2)cc1 (stereo not given)	none
CCOc1cc(/C=N/N=C(N)N)ccc1OCc1ccccc1	TEAD-YAP inh 39.7
Cc1ccc(C(C)C)c(OCC(=O)N/N=C/c2ccc(O)cc2)c1	TEAD-YAP inh 48
CCN(CC)S(=O)(=O)c1cc(C(=O)Nc2cccc(O)c2)ccc1C	TEAD-YAP inh 85
O=c1c(Cl)c(Cl)cnn1-c1ccc(Cl)c(C(F)(F)F)c1	TEAD-YAP inh 86
Brc1cccc(OCCOCCn2ccnc2)c1	none
O=C(OCc1ccc([N+](=O)[O-])cc1)c1cccs1	none
COCCn1c(=O)n(CC(=O)N2CCC(C(N)=O)CC2)c2cccnc21	FBW7 activator 5.7
COc1ccc([N+](=O)[O-])cc1NS(C)(=O)=O	none
O=C(/C=C/c1ccc(Cl)cc1)Nc1ccc(CN2CCOCC2)cc1	TEAD-YAP inh 40.8
Fc1ccc(C2c3cccn3CCN2C(=S)NC2CCCCC2)cc1 (stereo not given)	none
O=C(N/N=C\c1c(O)ccc2ccccc12)c1ccccc1O	TEAD-YAP inh 81
O=C(O)CCCN1C(=O)/C(=C/c2c(F)cccc2Cl)SC1=S	TEAD-YAP inh 59.8
Cn1nc(-c2ccc(Cl)cc2)cc1NC(=O)Cn1c2ccccc2c(=O)c2ccccc21	none
COC(=O)c1ccc(C2Oc3c(OC)cccc3C3CC(c4cccc(OC)c4)=NN32)cc1 (stereo not given)	TEAD-YAP inh 63.3
CCCNc1ccc2ncc(-c3cc4ccccc4s3)n2n1	none
COC(=O)c1cnn2c(C)c(Cc3ccc(F)cc3)c(C)nc12	TEAD-YAP inh 36
CN1CCN(S(=O)(=O)c2cc([N+](=O)[O-])ccc2N2CCNCC2)CC1	none
COc1c([N+](=O)[O-])c(=O)oc2ccc([N+](=O)[O-])cc12	none
COc1ccc(OC)c(CN2CCC(C(=O)NCc3ccc(C)cc3)CC2)c1	none
COc1ccc(C2C(C(=O)N3CCN(c4ccc(F)cc4)CC3)c3ccccc3C(=O)N2C)cc1 (stereo not given)	none
Cc1cccc(N=C(NN)c2ccc3ccccc3n2)c1	TEAD-YAP inh 66
Cn1ccnc1C(=O)c1ccc([N+](=O)[O-])cc1	none
N#CCCN(C(=O)CCl)c1ccccc1	TEAD-YAP inh 65
Cc1noc(C)c1C(=O)Nc1ccc(F)c(F)c1F	none
Cc1nc2sc(C(c3ccccc3Cl)N3CCCC3)c(O)n2n1 (stereo not given)	none
N#CCCn1cc(C(=O)NCc2ccccc2)c(-c2cc3ccccc3o2)n1	none
O=C1C(NC2CCCC2)=C(N2CCOCC2)C(=O)c2ccccc21	TEAD-YAP inh 79
CC(=O)NS(=O)(=O)c1ccc(NC(=O)c2c(-c3ccccc3Cl)noc2C)cc1	FBW7 activator 1.9
CCC(Sc1nc2ccsc2c(=O)n1CCC(C)C)C(=O)Nc1ccc2c(c1)OCO2 (stereo not given)	none
O=C(O)c1cc2c3c(c1)C1C=CCC1C(c1ccc(Cl)cc1)N3CC1CC=CC21 (stereo not given)	MITF inh 88
Cc1cc(C)nc(/N=C(\N)Nc2ccccc2-c2ccccc2)n1	TEAD-YAP inh 43
CCOC(=O)C1CCCCN1c1c(-c2ccccc2)c(=O)c1=O (stereo not given)	none
CCCCOc1ccc(C(=O)N/C(=C\c2ccco2)C(=O)OC)cc1	none
COC(=O)c1cccc(NC(=O)COc2ccccc2Cl)c1	none
CC(C)(C)c1ccc(NC(=O)Nc2ccccc2[N+](=O)[O-])cc1	TEAD-YAP inh 62
Cc1oc2cc(O)ccc2c(=O)c1-c1ccc2c(c1)OCCO2	none
CC(=O)Nc1ccc(C2=N/C(=C/c3ccc(OCc4ccccc4)cc3)C(=O)O2)cc1	TEAD-YAP inh 43
COc1cccc(C(=O)NC(c2ccccc2)c2cc(Cl)c3cccnc3c2O)c1 (stereo not given)	none
COc1cc(Cl)cc(/C=N/NC(=O)c2cccc(F)c2)c1O	TEAD-YAP inh 70
O=C(CSc1nnnn1-c1ccc(F)cc1)NCCc1ccccc1	none
C[C@H](NC(=O)c1ccccc1Cl)C(=O)OCC(=O)c1ccc2c(c1)OCCO2	none
COC1=CC(=O)C=C(OC)C1=O	TEAD-YAP inh 55.4
OCC1CCCN1c1nc(NCc2cccnc2)c2ncn(-c3ccsc3)c2n1 (stereo not given)	TEAD-YAP inh 54.4
Nc1nonc1C(=O)N/N=C/c1ccc(O)cc1O	MITF inh 94.4
CC(C)(C)OC(=O)N1CCc2c(cnn2-c2cccc(C(=O)Nc3ccc(N4CCOCC4)cc3)c2)C1	FBW7 activator 4.1
